This is one part of a sample in which hits are shown more often than they occur.
IL1B secr inh: inhibitors of inflammasome signaling (IL-1 beta secretion); THP-1 LPS/ATP IL-1B secretion, AlphaLISA, 16 h; hits give low values; activity change, % at 57.5 µM; 360,000 tested, 4.7% active; AID 743279; in the data active = activity change below about -50%; inconclusive = mostly about -30% to -49%
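Secreted IL-1B measured by AlphaLISA bead assay after 16 h compound exposure of THP-1 cells; compounds (final up to 57.5 uM) added 1 h before LPS (250 ng/mL) and ATP (1.25 mM) stimulation; lower signal means less secretion.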
HT1080 IDH1KD tx: toxicity to HT-1080 IDH1 knockdown cells (counter line). Potency, µM (highest dose often 46.1 µM), for the others: at the top dose activity, negative = toxicity, actives largely listed as cytotoxic. HT-1080 IDH1 knockdown viability, ATP luminescence, 48 h. AID 686971. 360,000 tested, 2% active;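 also: potency is read from the fitted curve at half-maximal effect; 0% = DMSO wells and -100% = cell-free medium wells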
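Viability of IDH1-knockdown HT-1080 fibrosarcoma cells was assessed by CellTiter-Glo after 48 h at 37 °C with titrated compound; concentration-effect curves were classified by fit quality and response size.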
DT40 TDP1 no CPT: qHTS for Inhibitors of human tyrosyl-DNA phosphodiesterase 1 (TDP1): qHTS in cells in absence of CPT; DT40 Tdp1-/- hTDP1 cells, no CPT, ATP luminescence, 48 h; Potency, µM (highest dose often 46.2 µM), for the others: top-dose activity change, negative = growth inhibition, usual class: inhibitors; 420,000 tested, 15% active; AID 686978, 2013; also: potency is read from the fitted curve at half-maximal effect; nearly all actives have a fitted effect of over 55% in size
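No-CPT arm: Tdp1-/-;hTDP1 DT40 cells (400/well) plus compounds, incubated ≥48 hr at 37 °C. Readout CellTiter-Glo luminescence.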
HT1080NT lethal: kills 2HG-producing HT-1080-NT fibrosarcoma cells | HT-1080-NT fibrosarcoma viability, CellTiter-Glo ATP luminescence, 48 h | Potency, µM (highest dose often 46.1 µM), inactives show at the top dose activity, negative = less viability, usual class: cytotoxic | 360,000 tested, 1.6% active | AID 686970;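 also: NT is the 2HG producing partner of a matched IDH1 knockdown line; potency is read from the fitted curve at half-maximal effect; 0% = DMSO-treated cells and -100% = media-only wells without cells; nearly all actives have a fitted effect of over 55% in size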
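Viability by CellTiter-Glo luminescence after 48 h compound exposure at 37C of HT-1080-NT cells (750/well, RPMI, 5% FBS). % activity scaled between DMSO wells and medium-only wells, then curve-fitted and categorized by curve class.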
ALOX12 inh: inhibitors of human 12S-lipoxygenase ALOX12 | P18054 | purified 12hLO, xylenol orange hydroperoxide absorbance | Potency, µM (series often up to 108 µM), inactives show at the top dose activity change, negative = inhibition, usual class: inhibitors | 580,000 tested, 1.1% active; also: potency is read from the fitted curve at half-maximal effect
Target sequence (P18054 whole entry, looked up): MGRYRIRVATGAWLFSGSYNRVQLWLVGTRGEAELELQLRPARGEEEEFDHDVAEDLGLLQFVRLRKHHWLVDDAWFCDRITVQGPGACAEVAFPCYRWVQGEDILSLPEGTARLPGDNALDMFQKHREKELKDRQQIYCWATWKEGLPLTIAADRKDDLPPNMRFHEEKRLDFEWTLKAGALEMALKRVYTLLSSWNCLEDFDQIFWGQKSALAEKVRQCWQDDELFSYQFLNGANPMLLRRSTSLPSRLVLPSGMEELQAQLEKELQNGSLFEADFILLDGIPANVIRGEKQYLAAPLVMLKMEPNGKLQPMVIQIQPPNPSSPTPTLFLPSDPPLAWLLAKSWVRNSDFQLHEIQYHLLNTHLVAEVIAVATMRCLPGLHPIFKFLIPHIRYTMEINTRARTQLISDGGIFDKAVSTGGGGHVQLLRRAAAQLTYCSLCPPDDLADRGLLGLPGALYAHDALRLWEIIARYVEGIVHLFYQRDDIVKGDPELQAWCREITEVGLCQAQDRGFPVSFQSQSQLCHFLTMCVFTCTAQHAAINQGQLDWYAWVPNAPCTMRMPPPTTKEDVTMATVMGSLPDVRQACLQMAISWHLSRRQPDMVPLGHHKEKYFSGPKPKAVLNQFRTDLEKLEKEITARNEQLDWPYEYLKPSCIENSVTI
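Hydroperoxide product was detected by ferrous iron/xylenol orange as the 573 to 405 nm absorbance ratio. Arachidonic acid at 40 uM (final) was turned over for 30 min at room temperature by 150 nM human 12hLO, pH 7.0 Hepes buffer, after 15 min compound preincubation.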
DT40 TDP1 CPT: growth inhibition of DT40 Tdp1-/-;hTDP1 cells with camptothecin (screen for TDP1 inhibitors). chicken DT40 Tdp1-/-;hTDP1 cells + 20 nM CPT, ATP luminescence, 48 h. Potency, µM (series often up to 46.2 µM), for inactives: at the highest dose activity change, negative = growth inhibition, usual class: inhibitors. 420,000 tested, 12% active; also: potency is read from the fitted curve at half-maximal effect; nearly all actives have a fitted effect of over 55% in size
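Cell growth measured by CellTiter-Glo luminescence after a minimum 48 h, 37 C compound exposure with 20 nM CPT in Tdp1-knockout DT40 cells stably expressing hTDP1, seeded 400/well; qHTS titration format.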
The depositor's hits bear a star; [ ] = another dose, or the depositor's remark. Unless noted, calls follow the shape of the dose curve; as a rule, active = well fitted curve in the direction sought with a large enough effect; inconclusive = small, poorly fitted or top-dose-only effect, or another doubt; inactive = no such curve, though single readings can be large; an effect the other way counts as inactive or inconclusive. Unless noted, % is scaled to controls: 0 for no effect and ±100 for the full control effect.

How did COc1ccc(C(CNC(=O)c2ccc(S(=O)(=O)N3CCCC3)cc2)N(C)C)cc1OC (stereo not given) do in these assays?
IL1B secr inh: 39; HT1080 IDH1KD tx: 7%; DT40 TDP1 no CPT: 2%; HT1080NT lethal: 0%; ALOX12 inh: 7%; DT40 TDP1 CPT: inconclusive

What do the screens show for `O=C(Nc1cccc(S(=O)(=O)N2CCOCC2)c1)c1cn(-c2ccccc2)nc1-c1ccccc1`?
IL1B secr inh: -19; HT1080 IDH1KD tx: 8%; DT40 TDP1 no CPT: 23µM*; HT1080NT lethal: 2%; ALOX12 inh: 0%; DT40 TDP1 CPT: inconclusive

What do the screens show for `CN(CC(=O)Nc1ccc(Cl)c(Cl)c1)CC(=O)N(C)C1(C#N)CCCCC1`?
ALOX12 inh: -32%

Results for CCCCSc1oc(-c2ccco2)nc1S(=O)(=O)c1ccccc1 ?
IL1B secr inh: inconclusive; HT1080 IDH1KD tx: -11%; DT40 TDP1 no CPT: inconclusive; HT1080NT lethal: -1%; ALOX12 inh: inconclusive; DT40 TDP1 CPT: inconclusive

What do the screens show for `CCN(Cc1ccccc1)C(=O)Cn1c(=O)oc2cc(S(=O)(=O)N3CCCCCC3)ccc21`?
DT40 TDP1 no CPT: 15µM*; ALOX12 inh: inconclusive; DT40 TDP1 CPT: 16µM*

How did COCc1nnc(NC(=O)c2ccc3ccn(C)c3c2)s1 do in these assays?
ALOX12 inh: 28%

Results for COc1ccc(-n2c(=O)c(CCc3ccccc3)nc3cnc(N4CCNCC4)nc32)cc1 ?
DT40 TDP1 no CPT: -12%; ALOX12 inh: -24%; DT40 TDP1 CPT: inconclusive

How did O=C(NC1CCCCC1)c1nn(Cc2ccccc2)c(=O)c2ccccc12 do in these assays?
ALOX12 inh: 1%

How did Cc1onc(-c2ccccc2)c1C(=O)OCCOc1ccc([N+](=O)[O-])cc1[N+](=O)[O-] do in these assays?
IL1B secr inh: -24; HT1080 IDH1KD tx: inconclusive; DT40 TDP1 no CPT: 21µM*; HT1080NT lethal: -27%; ALOX12 inh: 92%; DT40 TDP1 CPT: inconclusive

What do the screens show for `CCCCCCC(C)NC(=O)CCNC(=O)c1ccccc1` (stereo not given)?
ALOX12 inh: 4%

Results for COc1ccccc1N1CCN(c2nc(CNC(=O)C3CCOC(C)(C)C3)nc3ccccc23)CC1 (stereo not given) ?
DT40 TDP1 no CPT: 16µM*; ALOX12 inh: -1%; DT40 TDP1 CPT: inconclusive

Results for O=C(Nc1ccc2c(c1)OCO2)c1ccc(NC2CC2)c([N+](=O)[O-])c1 ?
IL1B secr inh: -5; HT1080 IDH1KD tx: -24%; DT40 TDP1 no CPT: 21µM*; HT1080NT lethal: inconclusive; ALOX12 inh: 4%; DT40 TDP1 CPT: 21µM*

What do the screens show for `Cc1ccc2nc3n(c(=O)c2c1)-c1ccc(Cl)cc1C(=O)NC3CC(C)C` (stereo not given)?
ALOX12 inh: -12%

Results for C=CCOc1ccccc1CNc1cccc(F)c1 ?
IL1B secr inh: -5; HT1080 IDH1KD tx: 0%; DT40 TDP1 no CPT: -28%; HT1080NT lethal: 1%; ALOX12 inh: -25%; DT40 TDP1 CPT: inconclusive

Results for Cc1[nH]nc2c1C1(C(=O)N(Cc3ccc(Cl)cc3)c3ccccc31)C(C#N)=C(N)O2 (stereo not given) ?
IL1B secr inh: -16; HT1080 IDH1KD tx: inconclusive; DT40 TDP1 no CPT: 26µM*; HT1080NT lethal: inconclusive; ALOX12 inh: inconclusive; DT40 TDP1 CPT: 23µM*

Assay outcomes as filed in PubChem BioAssay.
